# High-throughput results as filed in PubChem.
# HT1080NT lethal: kills 2HG-producing HT-1080-NT fibrosarcoma cells; HT-1080-NT fibrosarcoma viability, CellTiter-Glo ATP luminescence, 48 h; Potency, µM (series often up to 46.1 µM), for the others: at the highest dose activity, negative = less viability, usual class: cytotoxic; 360,000 tested, 1.6% active; AID 686970;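 note: NT is the 2HG producing partner of a matched IDH1 knockdown line; potency is the fitted concentration of half-maximal effect; 0% = DMSO-treated cells and -100% = media-only wells without cells; nearly all actives have a fitted effect of over 55% in size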
#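 Compounds were tested in concentration-response format on HT-1080-NT cells for 48 hours at 37 degrees C. Cell viability came from CellTiter-Glo luminescence; curves were classified by r2, response magnitude and activity.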
# DT40 TDP1 CPT: growth inhibition of DT40 Tdp1-/-;hTDP1 cells with camptothecin (screen for TDP1 inhibitors); chicken DT40 Tdp1-/-;hTDP1 cells + 20 nM CPT, ATP luminescence, 48 h; Potency, µM (series often up to 46.2 µM), for the others: at the top dose activity change, negative = growth inhibition, most hits filed as inhibitors; 420,000 tested, 12% active; note: potency is the fitted concentration of half-maximal effect; nearly all actives have a fitted effect of over 55% in size
#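 Chicken DT40 Tdp1-/- cells stably complemented with human TDP1 were seeded at 400 cells/well in medium containing 20 nM camptothecin, exposed to pin-transferred compounds, and grown at 37 °C for at least 48 hr. Viability was read as ATP luminescence.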
# HT1080 IDH1KD tx: toxicity to HT-1080 IDH1 knockdown cells (counter line); HT-1080 IDH1 knockdown viability, ATP luminescence, 48 h; Potency, µM (doses to about 46.1 µM), without a hit: top-dose activity, negative = toxicity, most hits filed as cytotoxic; 360,000 tested, 2% active;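 note: potency is the fitted concentration of half-maximal effect; 0% = DMSO wells and -100% = cell-free medium wells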
#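 Viability of IDH1-knockdown HT-1080 fibrosarcoma cells was assessed by CellTiter-Glo after 48 h at 37 °C with titrated compound; concentration-effect curves were classified by fit quality and response size.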
# IL1B secr inh: blocks inflammasome-driven IL-1 beta release | THP-1 LPS/ATP IL-1B secretion, AlphaLISA, 16 h; active compounds read low | activity change, % at 57.5 µM | 360,000 tested, 4.7% active | AID 743279; in the data active = activity change below about -50%; inconclusive = mostly about -30% to -49%
#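 Secreted IL-1B measured by AlphaLISA bead assay after 16 h compound exposure of THP-1 cells; compounds (final up to 57.5 uM) added 1 h before LPS (250 ng/mL) and ATP (1.25 mM) stimulation; lower signal means less secretion.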
# DT40 TDP1 no CPT: qHTS for Inhibitors of human tyrosyl-DNA phosphodiesterase 1 (TDP1): qHTS in cells in absence of CPT. DT40 Tdp1-/- hTDP1 cells, no CPT, ATP luminescence, 48 h. Potency, µM (series often up to 46.2 µM), without a hit: at the highest dose activity change, negative = growth inhibition, hits mostly inhibitors. 420,000 tested, 15% active. AID 686978, 2013; note: potency is the fitted concentration of half-maximal effect; nearly all actives have a fitted effect of over 55% in size
#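 No-CPT arm: Tdp1-/-;hTDP1 DT40 cells (400/well) plus compounds, incubated ≥48 hr at 37 °C. Readout CellTiter-Glo luminescence.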
# * marks the source's active call; other numbers are inactive results; u = inconclusive; x = no result given; ! = not confirmed by another sample; [ ] = remark or other dose. An excerpt weighted towards active compounds, which were near 19% of everything screened. Unless noted, calls come from the whole dose curve; as a rule, active = well fitted curve in the direction sought with a large enough effect; inconclusive = small, poorly fitted or top-dose-only effect, or another doubt; inactive = no such curve, though single readings can be large; an effect the other way counts as inactive or inconclusive. Unless noted, % is set by controls: 0 for no effect and ±100 for the full control effect.
SMILES,HT1080NT lethal,DT40 TDP1 CPT,HT1080 IDH1KD tx,IL1B secr inh,DT40 TDP1 no CPT
CN1CCN(/C=N/c2sc3c(c2C#N)CCCCC3)CC1,1%,u,-6%,3,u
COCCNC(=O)C1(C)CCCN(C(=O)c2cc(OC)c(OC)c(OC)c2)C1 (stereo not given),9%,-3%,20%,18,17%
O=C(Nc1cccc(-c2nc3ccccc3s2)c1)c1cc(-n2cnnc2)ccc1Cl,u,9.2µM*,u,u,16µM*
CC(=O)Nc1cc(-c2ccc(C(=O)N3CCOCC3)cc2)cn2c(-c3ccc(F)c(Cl)c3)cnc12,u,23µM*,u,u,16µM*
Cc1nn(C(C)C(=O)NC(C)CCc2ccccc2)c(=O)c2cc3occc3n12 (stereo not given),-3%,-25%,-4%,20,-9%
O=[N+]([O-])c1cnc(Nc2ccc(Cl)cn2)c([N+](=O)[O-])c1,-27%,u,u,-55*,u
O=S(=O)(c1ccc2c(c1)C(=NO)c1cc(S(=O)(=O)N3CCCCC3)ccc1-2)N1CCCCC1,0.37µM*,4.1µM*,0.58µM*,-85*,2.9µM*
CCOc1ccc(NC(=O)N(CCN2CCOCC2)Cc2ccc3c(c2)CCCN3CC)cc1,2%,u,0%,2,-4%
Cc1ccc2cc(CN(CCN(C)C)C(=O)Nc3ccc(Cl)cc3)c(=O)[nH]c2c1,u,u,-2%,x,16µM*
Cc1ccc(N2CCN(C(=O)c3c(C)oc4ncnc(N5CCCCC5)c34)CC2)c(C)c1,x,16µM*,x,x,7.3µM*
Cc1ccc(N=C2NC(=O)/C(=C/c3cccs3)S2)cc1C,-10%,13µM*,-15%,-6,10µM*
COc1cc(-c2nc(-c3ccc4c(c3)-c3ccccc3S4(=O)=O)c(-c3ccccc3)[nH]2)cc(OC)c1O,-29%,6.5µM*,-24%,u,16µM*
OC(CNCc1ccccn1)c1ccccc1 (stereo not given),10%,-8%,1%,15,u
O=C(C[n+]1cc(Br)cc(Br)c1)c1ccc(Cl)cc1,-3%,-23%,3%,20,-27%
O=C(Nc1ccccc1)c1cc(N2CCOCC2)nc2ccccc12,-14%,-17%,-8%,-5,u
c1ccc(CN2CCC3CC2c2cc(N4CCCCC4)ccc23)cc1 (stereo not given),9%,u,5%,27,u
Cc1ccc(CNC(=O)C2CCCN(Cc3cnn(-c4ccccc4)c3-n3cccc3)C2)cc1 (stereo not given),1%,21µM*,3%,u,21µM*
COc1ccc2sc(N(Cc3cccnc3)C(=O)c3cccs3)nc2c1,x,21µM*,x,x,18µM*
CC(NC(=O)c1ccc2c(c1)OCO2)C(c1cccs1)N1CCN(c2ccccc2)CC1 (stereo not given),-27%,u,u,-25,18µM*
CCOC(=O)Cc1csc(NC(=O)c2c(O)c3c(n(CC(C)C)c2=O)CCCC3)n1,u,21µM*,11%,-1,u
Cc1cc(C)n(CCC(=O)N/N=C/c2ccc(Br)c([N+](=O)[O-])c2)n1,u,-5%,-26%,-93*,-28%
CCOc1ccccc1CN1CCNC(=O)C1CC(=O)NC1CCCCCCC1 (stereo not given),-2%,29µM*,-1%,-22,u
Cc1cc(C)n(CC(=O)N/N=C/c2cc(Br)cc([N+](=O)[O-])c2O)n1,-12%,u,-11%,34,u
Cc1ccc2ccccc2[n+]1CCCS(=O)(=O)[O-],-1%,-18%,7%,0,-6%
COc1ccccc1C(=O)N1c2ncnn2C2(CCCCC2)[C@@H]2CCCC[C@@H]21,x,-12%,x,x,-18%
O=[N+]([O-])c1ccc(S(=O)(=O)Nc2ccc3c(c2)OCCO3)cc1,-10%,u,-4%,13,16µM*
CCN(CC)CCCCCCCCOC(=O)c1cc(OC)c(OC)c(OC)c1,-25%,u,u,-14,22µM*!
